# Screening data from PubChem BioAssay.
# In the library only some 9% were active in any assay of this set; here they are far more common.
# HPGD inh – qHTS Assay for Inhibitors of HPGD (15-Hydroxyprostaglandin Dehydrogenase); actives 4.3% (n = 150,000); 15-hydroxyprostaglandin dehydrogenase [NAD(+)] (Homo sapiens), P15428; Potency, µM, without a hit: at the top dose activity change, negative = inhibition, usual class: inhibitors; purified HPGD, NADH fluorescence kinetic, PGE2 substrate; further: potency means the concentration at half of the fitted maximal effect
#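 NADH formation kinetics: reaction with 30 uM PGE2 and 1 mM NAD+ (final), 20 nM enzyme, Tris-HCl pH 8 with Tween 20, after 15 min compound preincubation at room temperature. Fluorescence change, last versus first of five reads.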
# IMPase cell inh – qHTS Assay for Identifying the Cell-Membrane Permeable IMPase Inhibitors; CHO-M1 cells, IP1 accumulation, HTRF TR-FRET ratio; inhibition (IP1 accumulation), % at 46.1 µM; AID 901, 2007; 120,000 tested, under 10 active; active means well fitted curve in the direction sought with a large enough effect in the signal ratio, not every such curve was filed as active; inconclusive means small, poorly fitted or top-dose-only effect, or a change in a side signal; inactive means no such curve, though single readings can be large or run the other way; the % refers to the signal ratio;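 further: cells stimulated with carbachol in lithium chloride buffer; plate controls were DMSO basal wells for no effect and reference inhibitor wells for full effect; higher means more IMPase inhibition seen as more IP1 and lower FRET ratio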
#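 Cellular IMPase inhibition is scored as a rise in cytosolic IP1, detected by competitive TR-FRET between d2-labelled IP1 and a europium anti-IP1 antibody. M1-expressing CHO cells were stimulated with carbachol for 30 min at 37C, with lithium (50 mM LiCl) present in the buffer.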
# ALDH1A1 block – qHTS Assay for Inhibitors of Aldehyde Dehydrogenase 1 (ALDH1A1); Potency, µM (highest dose often 75.3 µM), inactives show at the highest dose activity, negative = inhibition, usual class: inhibitors; actives 7.3% (n = 220,000); Aldehyde dehydrogenase 1A1 (Homo sapiens), P00352; Purified ALDH1A1, NADH fluorescence, propionaldehyde substrate; AID 1030, 2008;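 further: potency means the concentration at half of the fitted maximal effect; plate controls were no enzyme wells and a reference inhibitor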
# Target sequence (P00352 whole entry, looked up): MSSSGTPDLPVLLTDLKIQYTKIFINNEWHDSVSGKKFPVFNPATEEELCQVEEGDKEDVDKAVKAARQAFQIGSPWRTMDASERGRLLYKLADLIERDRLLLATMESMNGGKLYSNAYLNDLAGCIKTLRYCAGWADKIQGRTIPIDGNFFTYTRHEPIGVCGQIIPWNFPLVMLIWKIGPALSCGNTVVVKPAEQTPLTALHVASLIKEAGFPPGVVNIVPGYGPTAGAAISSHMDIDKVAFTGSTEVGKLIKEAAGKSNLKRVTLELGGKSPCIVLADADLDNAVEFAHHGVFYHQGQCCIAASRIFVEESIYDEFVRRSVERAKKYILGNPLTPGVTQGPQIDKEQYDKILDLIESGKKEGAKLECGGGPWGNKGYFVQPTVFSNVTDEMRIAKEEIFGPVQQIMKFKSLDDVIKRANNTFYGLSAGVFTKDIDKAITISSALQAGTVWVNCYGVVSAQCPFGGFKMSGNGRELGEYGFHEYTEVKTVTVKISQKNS
# * hit, by the source's call; ? = inconclusive; · = not tested or not shown; [ ] = another dose, or the depositor's remark. Unless noted, the call rests on the fitted dose curve; in most records, active means well fitted inhibition curve with a large enough effect (not every such curve was filed as active); inconclusive means small, poorly fitted or top-dose-only effect, or another doubt; inactive means no such curve, though single readings can be large or run the other way. Unless noted, on the % scale 0 is the no-effect control and ±100 the full control effect.
SMILES,HPGD inh,IMPase cell inh,ALDH1A1 block
COc1ccccc1NC(=S)N1CCn2cccc2C1c1cccnc1 (stereo unspecified),·,·,-14%
O=C(COC(=O)c1ccc(S(=O)(=O)N2CCOCC2)cc1)NCc1cccs1,·,·,-4%
O=[N+]([O-])c1ccc(/C=N/NC(=S)Nc2ccccc2F)o1,-12%,2,?
Cc1csc(NC(=O)CCNC(=O)c2ccc([N+](=O)[O-])cc2)n1,-7%,0,?
O=C(OCC(=O)N1CCN(S(=O)(=O)c2ccccc2)CC1)c1ccc([N+](=O)[O-])o1,·,·,20µM*
Cc1cccc(C)c1OCC(=O)N/N=C/C=C/c1ccco1,·,·,13µM*
Cc1ccc(S(=O)(=O)C2(C(=O)Nc3ccc(C(C)C)cc3)CC2)cc1,·,·,-3%
NC(=O)CC[C@@H]1NC(=O)[C@H](CO)NC(=O)c2cc([N+](=O)[O-])cc(I)c2NCC[C@@H](C(N)=O)NC(=O)[C@H](Cc2ccc(O)cc2)NC1=O,-10%,·,3.5µM*
COc1ccc(NC(=O)Nc2ccccc2F)c(C)c1,·,·,-4%
CN1CCN(C(=O)/C(=C\c2ccccc2)c2ccccc2)CC1,18µM*,18,10%
O=C(Nc1ccccc1)N1CC[C@@]2(CCCN(C(=O)c3ccco3)C2)C1,-6%,·,?
CC(=O)c1cccc(NC(=O)c2ccc(NS(=O)(=O)c3c(C)noc3C)cc2)c1,-13%,-5,?
CC(=O)NCCNc1nc(-c2ccc(C(=O)N(C)C)cc2)nc2ccccc12,·,·,17%
Cc1ccc(NC(=S)C2=C(O)c3sccc3N(C)S2(=O)=O)cc1,?,-6,7.9µM*
Cc1cccc(OCCOc2ccc(/C=N/NC(=O)Cc3nnc(N)s3)cc2)c1,1%,-3,4%
Cc1ccccc1C(=O)N1CCc2cc(-c3nc(NC(=O)Cc4ccc5c(c4)OCO5)sc3C)ccc21,?,-3,6%
CC1CCCN(C(=O)CCCn2c(=S)[nH]c3ccccc3c2=O)C1 (stereo unspecified),7.9µM*,-2,18µM*
CC(=O)N/C(=C\c1ccc(Br)s1)C(=O)O,·,·,1%
O=C(Cc1cn2ccsc2n1)NCc1ccccc1,?,-5,?
CCc1nc2ccccc2c(C(=O)OCc2nnc(-c3ccccc3)o2)c1C,20µM*,2,?
COc1ccc(CN2CCN(c3ccccn3)CC2)cc1OCc1ccccc1,-7%,30,?
CC1(C)Cc2c(C#N)c(SCC(=O)c3ccccc3)nc(N3CCOCC3)c2CO1,?,3,-40%
Cc1ccc(S(=O)(=O)CCSc2cccc(C(=O)Nc3ccccc3C(=O)O)c2)cc1,16µM*,·,?
O=C(CCl)Nc1ccc(-c2ccccc2)cc1,·,·,0.25µM*
CC1(OC(=O)c2cnc3ccccc3n2)C(=O)C=C2C=C3CCCN3C=C2C1=O (stereo unspecified),-9%,·,0%[13.5 µM]
SMILES,HPGD inh,IMPase cell inh,ALDH1A1 block
CNCC(=O)NCC(=O)N[C@@H](Cc1ccccc1)C(=O)N[C@@H](CC(C)C)C(=O)O,·,·,-4%
Cc1ccc(C(=O)CC(=O)c2ccc(C(C)(C)C)cc2)cc1,·,·,3%
c1ccc(CSc2ncnc3c2cnn3-c2ccccc2)cc1,25µM*,·,?
CCc1c(C)nc(Nc2nc(C)c3cc(OC)ccc3n2)[nH]c1=O,·,15,?
CC(=O)N1CCC(Nc2ccc(C)cc2)CC1,-12%,6,13%
COC(=O)CCCCC(=O)OC,-1%,·,-6%
Cc1c(-c2cc(C(=O)O)on2)cnn1C,·,·,0%
COc1cccc(C(=O)C2CCCN(Cc3cccc(-n4nc(C)cc4C)c3)C2)c1 (stereo unspecified),·,·,9%
O=C(CSc1nnc(-c2cccnc2)o1)OC1CCCCC1,-14%,1,10µM*
Cc1c(Cl)cccc1S(=O)(=O)N1CCC(C(=O)NNC(=O)C2CC2)CC1,·,·,11%
Clc1ccc(Cl)c(Cl)c1Cl,-8%,·,1%
Nc1cccnc1Sc1ccc([N+](=O)[O-])cn1,10µM*,·,?
O=C1NCCCCC1NC1CC(=O)N(c2ccccc2)C1=O (stereo unspecified),-4%,9,-12%
O=C1OC(CO)C(O)C(O)C1O (stereo unspecified),-5%,·,-4%
O=[N+]([O-])c1ccc(N/N=C/c2ccc(O)c(O)c2O)c(S(=O)(=O)N2CCOCC2)c1,·,·,3.5µM*
COc1cc(NC(=S)N2CCN(C(=O)c3ccco3)CC2)c(OC)cc1Cl,32µM*,-13,25µM*
COc1cc(/C=N/NC(=O)c2cccc([N+](=O)[O-])c2)ccc1OCc1ccccc1,?,4,?
O=S(=O)(Nc1cc(S(=O)(=O)N2CCOCC2)ccc1N1CCOCC1)c1ccc2c(c1)OCCO2,·,·,-1%
O=C(NCc1cccs1)C1CCCCC1,14µM*,3,15%
CC(=O)Nc1ccc2c(c1)C(=O)c1ccccc1C2=O,-4%,-6,3.5µM*
COc1cc(C2NC(=S)NC(O)(C(F)(F)F)C2C(=O)c2cccs2)cc(OC)c1O (stereo unspecified),-4%,·,-6%
O=C(O)CCCCCNS(=O)(=O)c1cccc2nsnc12,-3%,-6,4%
COc1ccc2nc(SCC(=O)Nc3c(C)cccc3C)[nH]c2c1,-17%,4,?
Cc1c(CCOC(=O)c2ccccc2)sc[n+]1Cc1ccccc1,-3%,·,7%
Cc1ccc(-c2nc(N)sc2-c2ccccc2)cc1C,-26%,·,?
SMILES,HPGD inh,IMPase cell inh,ALDH1A1 block
CC(=O)c1ccc(-n2c(CCC(=O)O)ccc2-c2cccs2)cc1,-18%,-3,3.5µM*
Cc1ccc(/C=C/C(=O)N2CCCC(C)C2)cc1 (stereo unspecified),1.6µM*,·,?
O=C(CSc1nnc(-c2ccc(F)cc2)o1)N1CCCc2ccccc21,·,1,·
O=C(CSc1cc(Cl)ccc1Cl)NCC1CCCO1 (stereo unspecified),6.3µM*,3,5%
COC(CNC(=O)c1ccc(N2CCc3ccccc32)c([N+](=O)[O-])c1)OC,-26%,10,?
Cc1ccc(CN=C(Nc2ccccc2)NC2CCCCC2)cc1,·,·,10%
CC1CCN(C(=O)c2ccc(CSc3nc4ccncc4n3Cc3ccc(F)cc3)cc2)CC1,0.79µM*,·,-8%
